This is a sample that favours compounds with a hit; in the whole collection about 8.3% have one here.
BCR signal inh: chronic active BCR signaling inhibition | Potency, µM (top dose mostly 46.1 µM), without a hit: at the highest dose activity change, negative = inhibition, most hits filed as inhibitors | AID 493014 | ABC-DLBCL IkBa-CBG/CBR reporter, luminescence ratio, 4 h | 340,000 tested, 0.05% active; active = well fitted inhibition curve with a large enough effect in the signal ratio, with a control signal flat, not every such curve was filed as active; inconclusive = small, poorly fitted or top-dose-only effect, or effect the other way, or a change in a side signal; the % refers to the signal ratio;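 note: potency is the fitted concentration of half-maximal effect; plate controls were basal doxycycline-induced cells for no effect and cells given 10 µM MG132 for full effect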
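Concentration-response series (up to 46 uM) were applied to TMD8 dual-reporter cells for 4 h at 37C with doxycycline. Green/red ratio, after filter-overlap correction, defined %Activity; red signal alone was normalised to basal cells and zero luminescence.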
Giardia kill: kills Giardia lamblia; Giardia lamblia trophozoite viability; activity change, % at 7.66 µM, hits read low; 340,000 tested, 0.15% active; in the data active = activity change below about -80%; inconclusive = between about -30% and that limit;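 note: parasites exposed to compound for two days anaerobically before the ATP read; % is set by controls: 0 for no effect and ±100 for the full control effect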
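Compounds were tested on trophozoites seeded at 100 cells/well and held 48 hrs at 37 deg C anaerobically. An ATP-based luminescent kit measured the remaining live cells.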
SW480 rereplic: induces DNA re-replication in SW480 colon adenocarcinoma cells; SW480 DNA re-replication, Hoechst DNA content imaging, 48 h; Potency, µM (top dose mostly 46.1 µM), without a hit: top-dose re-replication activation, actives largely listed as activators; 340,000 tested, 1.8% active; note: potency is the fitted concentration of half-maximal effect; % of control where 0% means no effect; nearly all actives have a fitted effect of over 55% in size
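Quantitative HTS format with DMSO vehicle controls; 48 hr drug incubation at 37 C, then 40 min Hoechst staining and scanning imager measurement at 405 nm excitation.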
VP16 counter: counter-screen for ROR gamma inhibitors: Gal4-VP16 reporter | Drosophila S2 Gal4-VP16 UAS-luciferase, luminescence, 20 h | Potency, µM (series often up to 53.6 µM), without a hit: top-dose activity, negative = inhibition, most hits filed as inhibitors | 310,000 tested, 3.5% active;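 note: Gal4-VP16 expression switched on by copper sulfate through the metallothionein promoter; potency is the fitted concentration of half-maximal effect; % is set by controls: 0 for no effect and ±100 for the full control effect; nearly all actives have a fitted effect of over 50% in size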
MCF10A rereplic: inducers of DNA re-replication in MCF 10A breast cells; MCF 10A DNA re-replication, Hoechst nuclear intensity, 48 h; Potency, µM (top dose mostly 46.1 µM), for the others: top-dose activity, positive = re-replication, actives largely listed as activators; 350,000 tested, 2.9% active; note: potency is the fitted concentration of half-maximal effect; % of control where 0% means no effect; nearly all actives have a fitted effect of over 50% in size
RORgamma inh: inhibitors of mouse ROR gamma transcriptional activity; P51450; Drosophila S2 Gal4-RORgamma UAS-luciferase reporter, 20 h; Potency, µM (highest dose often 53.6 µM), inactives show top-dose activity change, negative = inhibition, usual class: inhibitors; AID 2551; 310,000 tested, 5.4% active; note: potency is the fitted concentration of half-maximal effect; % is set by controls: 0 for no effect and ±100 for the full control effect; nearly all actives have a fitted effect of over 60% in size
Target sequence (P51450 whole entry, looked up, the tested form may be a part): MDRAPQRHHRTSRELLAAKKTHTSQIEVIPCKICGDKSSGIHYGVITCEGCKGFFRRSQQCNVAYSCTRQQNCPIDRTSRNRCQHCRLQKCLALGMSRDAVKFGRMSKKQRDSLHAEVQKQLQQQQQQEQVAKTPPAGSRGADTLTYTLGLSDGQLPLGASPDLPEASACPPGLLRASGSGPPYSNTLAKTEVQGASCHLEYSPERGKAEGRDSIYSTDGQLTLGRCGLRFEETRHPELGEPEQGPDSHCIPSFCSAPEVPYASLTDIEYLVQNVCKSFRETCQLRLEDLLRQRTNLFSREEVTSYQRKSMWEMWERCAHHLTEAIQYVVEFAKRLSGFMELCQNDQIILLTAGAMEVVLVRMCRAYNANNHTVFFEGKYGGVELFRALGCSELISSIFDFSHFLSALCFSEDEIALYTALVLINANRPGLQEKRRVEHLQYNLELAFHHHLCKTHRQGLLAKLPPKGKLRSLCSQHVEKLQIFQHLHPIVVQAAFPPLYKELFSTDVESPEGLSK
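In this cell-based reporter format, copper sulfate (700 uM final) drives Gal4–ROR gamma fusion expression from a metallothionein promoter in Drosophila Schneider cells; compounds preincubated 1 hr, reporter read after 20 hr at ambient temperature.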
* = called active by the depositor; ? = inconclusive; · = not tested or not shown; [ ] = another dose, or the depositor's remark. Unless noted, calls come from the whole dose curve; as a rule, active = well fitted curve in the direction sought with a large enough effect; inconclusive = small, poorly fitted or top-dose-only effect, or another doubt; inactive = no such curve, though single readings can be large; an effect the other way counts as inactive or inconclusive.

SMILES	BCR signal inh	Giardia kill	SW480 rereplic	VP16 counter	MCF10A rereplic	RORgamma inh
O=C(CN1C(=O)c2ccccc2S1(=O)=O)c1ccc2c(c1)OCCO2	-16%	?	0%	0.56µM*	16%	0.025µM*
COC(=O)NC(=S)Nc1ccc(Oc2ccc(Cl)cc2)c(Cl)c1	22%	-10	0%	5µM*	-4%	4.5µM*
Cc1ccc(S(=O)(=O)CCC(=O)OCc2nnc(-c3ccc([N+](=O)[O-])cc3)o2)cc1	·	-8	-9%	·	0%	·
COC(=O)CC1COc2ccccc2N1C(=O)c1ccc(OC)cc1 (stereo not drawn)	0%	-3	1%	5%	-2%	21%
CCOC(=O)C1CCN(Cc2nnc(-c3ccccc3C)o2)CC1	?	-5	-3%	1%	5%	-16%
CN1CCN2c3ccccc3CC3(C(=O)OC(C)(C)OC3=O)C2C1 (stereo not drawn)	·	7	·	·	·	·
C=CCN(CC=C)S(=O)(=O)c1ccc(C(=O)Nc2nnc(CSC)o2)cc1	4%	1	6%	2.8µM*	?	0.56µM*
COCCNC(=O)COC(=O)/C=C/c1c(C)nn(Cc2ccc(Cl)cc2Cl)c1Cl	1%	-7	-27%	?	13µM*	31%
Cc1cc(NC(=O)CSc2nc(-c3ccco3)cc(C(F)(F)F)n2)n(-c2ccccc2)n1	?	-16	?	14%	10µM*	28%
COC(=O)c1ccc(N/C=C/C(=O)c2ccccc2)cc1	?	-4	-10%	-11%	2%	-6%
O=C(/C=C/c1ccccc1)c1ccc2ccccc2c1	·	11	141%	·	?	·
Cc1ccc(Nc2cc(C)nc3nnnn23)cc1	-14%	-9	-4%	5%	0%	0%
Cc1ccc(Nc2nc(-c3sc(C)nc3C)cs2)cc1	?	13	2.1µM*	-1%	?	?
Cc1nnc(NC(=O)c2ccc3ccccc3n2)s1	?	-27	-7%	7.1µM*	16%	2.8µM*
CSc1cccc(NC(=S)N(CCN(C)C)C(C)c2ccccn2)c1 (stereo not drawn)	-15%	-9	?	?	?	18µM*
O=C(Nc1ccc(Br)cn1)c1cccc(-c2cc3ccccc3oc2=O)c1	?	8	?	-23%	18µM*	3%
CCN(C[C@H]1N[C@@](CC)(C(=O)OC)[C@H]2C(=O)N(C)C(=O)[C@@H]12)C(=O)C1CCCCC1	2%	12	?	·	0%	·
Cc1ccc(N2C(=O)CC(Sc3ncccn3)C2=O)cc1C (stereo not drawn)	2%	-2	-1%	?	0%	13µM*
CCOc1cc2[nH]c(=S)n(CCc3ccc(OC)c(OC)c3)c(=O)c2cc1OCC	?	-6	-1%	1%	13%	14%
CCOC(=O)N1CCC(n2c(=S)[nH]c3cc(OCC)c(OCC)cc3c2=O)CC1	2%	8	7%	-8%	?	5%
Cc1cc(/C=N/NC(=O)c2ccc(O)cc2)c(C)n1CC(C)C	?	-14	-15%	-22%	-2%	7.9µM*
CSc1nc(-c2ccco2)cc(-c2ccccc2)c1C#N	-7%	16	1%	?	-3%	16µM*
COc1cccc2c1C(=O)c1c(O)c3c(c(O)c1C2=O)C[C@](O)(C(C)=O)C[C@H]3O[C@@H]1C[C@@H](N)[C@@H](O)[C@@H](C)O1	?	9	-132%	·	-36%	·
O=C(/C=C/c1ccc([N+](=O)[O-])cc1)Nc1ncc([N+](=O)[O-])s1	?	-82*	?	7.1µM*	?	?
CCOC(=O)c1sc(NC(=O)c2ccc(C)s2)cc1C	?	?	-2%[9.22 µM]	?	?	1.3µM*
SMILES	BCR signal inh	Giardia kill	SW480 rereplic	VP16 counter	MCF10A rereplic	RORgamma inh
Oc1ccc(-c2n[nH]c(=S)n2Cc2ccco2)cc1	14%	8	-7%	-1%	-5%	-44%
C(=Nc1ccc(Nc2ccccc2)cc1)c1ccc2ccccc2c1	7%	-6	24%	13µM*	28%	?
Cc1ccccc1NC(=S)N(Cc1ccccc1)Cc1cccnc1	-2%	-10	3%	22%	4%	?
O=C(O)/C=C/C(=O)N1CCN(C(=O)/C=C/C(=O)O)CC1	4%	-28	0%	?	-7%	-13%
CN1CCCC1CCNc1ccc2sc3ccccc3c(=O)c2c1 (stereo not drawn)	·	-12	?	·	-14%	·
CCCNC(=O)c1onc(CS(=O)(=O)c2cccc(OC)c2)c1C(=O)NCCC	0%	-3	-6%	·	6%	·
NC(=S)N/N=C/c1c(O)c(Br)cc2oc3c(c12)CCCC3	?	-14	18µM*	?	?	7.9µM*
Cc1cc2c(c(=O)n1Cc1cccnc1)C(Cc1ccccc1)C(C#N)=C(N)O2 (stereo not drawn)	-10%	2	-5%	14µM*	0%	?
Cc1ccc2nc(NC(=O)c3ccc(-c4nc5ccccc5s4)s3)sc2c1	6%	-8	-9%	6%	8%	7.9µM*
Cc1ccc(Cl)cc1N(CC(=O)NCc1ccccc1)S(C)(=O)=O	-8%	6	-4%	2%	-2%	3%
COc1ccc(C(=O)NN=C(Cc2ccccc2)Cc2ccccc2)cc1OC	?	-13	?	?	?	11µM*
COc1ccc(/C=C/C(=O)N2CCN(c3ccccc3)CC2)cc1S(=O)(=O)N1CCOCC1	-3%	-5	-6%	-11%	-6%	16%
O=C(O)/C=C/C(=O)c1c(-c2ccccc2)[nH]c2ccccc12	?	-16	?	?	21µM*	14µM*
O=C(Nc1nnc(Cc2ccccc2)s1)C1CCN(C(=O)c2cccs2)CC1	·	-14	·	·	·	·
CC1(C)CC(=O)C(C=Nc2ccc(C(=O)c3ccccc3)cc2N=CC2=C(O)CC(C)(C)CC2=O)=C(O)C1	?	-11	?	-9%	5.8µM*	16µM*
O=C(COC(=O)c1ccc([N+](=O)[O-])o1)NCCCc1ccccc1	0%	-8	-17%	·	19%	·
COCCN(C(=S)Nc1cc(C)cc(C)c1)C(C)c1ccco1 (stereo not drawn)	1%	7	-4%	4%[10 µM]	3%	8.9µM*

Assay outcomes from PubChem.
